Measured values reported in PubChem BioAssay (NCI).
The panel holds about 79,000 compounds, 15% with a hit somewhere; the sample as a whole holds those more often. Cut-off read from the data, not from the text of the source: active = growth inhibition above about 70%; inactive = the rest.

Key:
[1] = NCI Yeast Anticancer Drug Screen. Data for the rad50 strain (AID 155);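 note: 0% = growth of vehicle-only cultures of the same strain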; details: S. cerevisiae rad50 strain growth inhibition; at 50.0 µM; hits give high values
Outline: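 Cells are treated with compound, grown, and their growth is then scored against vehicle-only cultures of the same repair-deficient yeast strain.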

[2] = NCI Yeast Anticancer Drug Screen. Data for the mec2-1 strain (AID 157); details: S. cerevisiae mec2-1 strain, at 50.0 µM, hits give high values
Outline: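 Compounds were applied to mec2-1 yeast cells. Their growth was then compared with that of vehicle-treated cultures to give growth inhibition.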

[3] = NCI Yeast Anticancer Drug Screen. Data for the sgs1 mgt1 strain (AID 161);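 note: 0% = growth of cultures given vehicle only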; details: S. cerevisiae sgs1 mgt1 strain, at 50.0 µM, hits give high values
Outline: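 Growth of a repair-deficient yeast mutant was monitored after compound treatment and expressed as inhibition relative to vehicle-treated cultures.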

[4] = NCI Yeast Anticancer Drug Screen. Data for the cln2 rad14 strain (AID 165);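 note: 0% = growth equal to vehicle treated cultures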; details: S. cerevisiae cln2 rad14 strain, at 50.0 µM, hits give high values
Outline: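 Strain: cln2 rad14 yeast, altered in cell cycle control and DNA damage repair. Read-out: growth inhibition vs vehicle.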

[5] = NCI Yeast Anticancer Drug Screen. Data for the bub3 strain (AID 167); details: S. cerevisiae bub3 mutant strain, at 50.0 µM, hits give high values
Outline: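 Part of a panel of yeast mutants defective in DNA damage repair or cell cycle regulation. Each strain is grown with compound, and inhibition is calculated relative to solvent-treated cultures.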

[6] = NCI Yeast Anticancer Drug Screen. Data for the mlh1 rad18 strain (AID 175); details: S. cerevisiae mlh1 rad18 strain growth inhibition; at 50.0 µM; hits give high values
Outline: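 A repair-deficient yeast strain is exposed to test compound, and growth is scored relative to vehicle-treated controls.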

Measured: growth inhibition

COC(=O)c1noc2c1CSC1=C2CS(=O)(=O)c2ccccc21
inactive: [1] 16.4% | [2] 22% | [3] 30.4% | [4] 14.8% | [5] 17.2% | [6] 26.6%

Nc1c2c(cc3c1C(=O)c1ccccc1C3=O)OCO2
inactive: [1] 47.8% | [2] 20% | [3] 29.4% | [4] 16.2% | [5] 22% | [6] 39%

O=C1OCCC1(Cc1ccc(Cl)cc1)Cc1ccc(Cl)cc1
inactive: [1] -16.1% | [2] -22.9% | [3] -4.7% | [4] 10.4% | [5] 1.45% | [6] -3.05%

CCC(C)N1C(=O)c2ccccc2C1=O (stereo unspecified)
inactive: [1] 33% | [2] -13.6% | [3] 17.1% | [4] -13.6% | [5] 11.3% | [6] 27.1%

O=C1C(=O)N(CN2CCCCC2)c2ccccc21
inactive: [1] 10.4% | [2] -40.9% | [3] 26.4% | [4] 10.9% | [5] 22.4% | [6] 17.9%

CCCCCCC(=O)/C=C/c1cc(Cl)cc(Cl)c1OCOC
inactive: [1] 35% | [2] 26.1% | [3] 25.1% | [4] -4.4% | [5] 18.4% | [6] 5.6%

CCOC(=O)CC1(CC(=O)OCC)OCCO1
inactive: [1] -6.2% | [2] 7.1% | [3] -2.05% | [4] -4.15% | [5] -28.8% | [6] -26.2%

Nc1ccc(Cn2ccc(=O)[nH]c2=O)cc1
inactive: [1] -14.4% | [2] 3.2% | [3] 0.25% | [4] -26.9% | [5] -11.2% | [6] -0.8%

Oc1ccc(C=Nc2ccccc2)c(O)c1O
inactive: [1] -12.7% | [2] -24.4% | [3] -4.9% | [4] -7.25% | [5] -9.7% | [6] 6.2%

CC(=O)/C(=C/n1ccc(=O)[nH]c1=S)C(=O)Nc1ccc([N+](=O)[O-])cc1
inactive: [1] -18.3% | [2] -18.8% | [3] -38.2% | [4] -20.4% | [5] -2.85% | [6] -10.9%

Cc1cc(=O)[nH]c2[nH][nH]c(=O)c12
inactive: [1] -12.3% | [2] -28.6% | [3] -43.6% | [4] -7.35% | [5] 2.85% | [6] -8.8%

CC(CS(=O)(=O)Cc1ccccc1)C(N)=O (stereo unspecified)
inactive: [1] -4.8% | [2] 38.1% | [3] 14.3% | [4] 30.1% | [5] -9.95% | [6] -17.1%

Oc1ccccc1-n1nc2ccc3nonc3c2n1
inactive: [1] -16.8% | [2] -61.1% | [3] -38.9% | [4] -35.9% | [5] -1% | [6] -40.5%

CCCCCC(C)(O)CC(C)(C)C (stereo unspecified)
inactive: [1] -3.15% | [2] 5.75% | [3] 0.55% | [4] -7.95% | [5] 2.2% | [6] 34.8%

O=[N+]([O-])c1ccc2c(c1)C(O)c1ccccc1-2 (stereo unspecified)
inactive: [1] 35.6% | [2] 24.6% | [3] 12.9% | [4] 26.9% | [5] 26.2% | [6] 29.1%

N#Cc1sc2c(c1OC(=O)c1ccc(C(F)(F)F)cc1)c(=O)n(-c1ccccc1)c(=S)n2-c1ccccc1
inactive: [1] -11.9% | [2] 0.9% | [3] 1.05% | [4] 0.8% | [5] -6.2% | [6] 3.05%

NNC(=O)COCC(=O)NN
inactive: [1] -17.5% | [2] -27.2% | [3] -24.5% | [4] -9.1% | [5] -15.2% | [6] -25.1%

CC1=N/C(=C\c2ccc([N+](=O)[O-])cc2)C(=O)O1
inactive: [1] 19.9% | [2] 9.05% | [3] 2.45% | [4] 4.6% | [5] 13.2% | [6] 42.8%

Cc1cc(C)c2cnnn2n1
inactive: [1] 10.1% | [2] -14.1% | [3] 0.6% | [4] 15.4% | [5] -21.1% | [6] -2.75%

CN1C(c2ccccc2)=C(C#N)C(=O)CC(c2ccccc2)N1C (stereo unspecified)
inactive: [1] 26.1% | [2] 11.6% | [3] 30.2% | [4] 14.8% | [5] 11.4% | [6] 21.2%

Nc1nc(N)c2cc(CNc3ccc(C(=O)NC(C(=O)O)C(=O)O)cc3)ccc2n1
inactive: [1] -39.1% | [2] 8.1% | [3] -3.15% | [4] -16.6% | [5] -14.2% | [6] -15.6%
